Assay results as given in PubChem BioAssay (NCATS).
Results filed as inconclusive are left out. Where a call stands in place of a potency, no number is given. Activity calls are given as the source filed them. The call rests on the fitted dose curve; in most records, active means well fitted inhibition curve with a large enough effect; inconclusive means small, poorly fitted or top-dose-only effect; inactive means no such curve, though single readings can be large or run the other way. Numbered stars: 1 amine (or outer) side, 2 acyl side, 3 side chain; on linkers, the order of the positions; unused ones are H or OH. Bridge positions count the residues as written; N and C are the ends. Square brackets hold non-standard residues; d marks the D form. Peptide text beside a SMILES is read from it. I, II: the chains in the order shown. Actinocin(9to1) = Cc1c2oc3c(C)ccc(C(=O)[*:1])c3nc-2c(C(=O)[*:2])c(N)c1=O; NMeV = CN[C@H](C(=O)O)C(C)C; Sar = CNCC(=O)O

The molecules below were run against Protein phosphatase 1D (Homo sapiens) (UniProt O15297) (assay: RapidFire Mass Spectrometry qHTS Assay for Modulators of WT P53-Induced Phosphatase 1 (WIP1) (AID 1347424)). Details: WIP1 dephosphorylation of phosphopeptide, RapidFire MS; series mostly up to 63 µM.
Text: Assay Provider (PI): Nathan Coussens Ph. D.
National Center for Advancing Translational Sciences (NCATS), Rockville, MD
National Institute of Health (NIH), Bethesda, Maryland
WT P53-Induced Phosphatase 1 (WIP1) is a member of the magnesium-dependent serine/threonine protein phosphatase (PPM) family and is induced by P53 in response to DNA damage. In several human cancers, the WIP1 protein is overexpressed, which is generally associated with a worse prognosis. Although WIP1 is an attractive therapeutic target, no potent, selective, and bioactive small-molecule modulator with favorable pharmacokinetics has been reported. Phosphatase enzymes are among the most challenging targets for small molecules because of the difficulty of achieving both modulator selectivity and bioavailability. Another major obstacle has been the availability of robust and physiologically relevant phosphatase assays that are suitable for high-throughput screening.
Here, we describe two orthogonal biochemical WIP1 activity assays that utilize phosphopeptides from native WIP1 substrates. We optimized a RapidFire MS assay to quantify the enzymatically dephosphorylated peptide reaction product in a 384-well format. Additionally, a redshifted Rhodamine-PBP fluorescence assay was optimized in a 1,536-well format to enable real-time WIP1 activity measurements through the detection of the orthogonal reaction product, Pi. We validated these two optimized assays by quantitative high-throughput screening against the National Center for Advancing Translational Sciences (NCATS) Pharmaceutical Collection and used secondary assays to confirm and evaluate inhibitors identified in the primary screen.
SEQUENCE No. (e.g., 1, 2, 3, etc.); […] (e.g., Cells, Incubation, Reagent, etc.); VALUE; DESCRIPTION
1; Reagent; 50 uL; dispensed assay buffer: 0.1% formic acid in water (10 uL : 40 uL) solution in column 1
3; Library Compounds; 63 nL; library compounds in DMSO, columns 3-24
4; Control Compounds; 63 nL; DMSO in wells I-P, columns 1-2, GSK830371 (10 uM, final) in wells A-H, column 2
5; Time; 1 hr; incubation
6; Substrate; 2 uL; VEPPL-pS-QETFS (10 uM) in assay buffer, column 2-24
7; Time; 5 min; incubation
8; Reagent; 2 uL; 0.5% formic acid in water, columns 2-24
9; Reagent; 38 uL; VEPPL-S-QETF*S in 0.1% formic acid, columns 2-24
10; Detection; mass spec; RapidFire mass spectrometry
NOTES (numbers refer to sequence above)
1, 2, 6; dispensed reagent in White Nunc 384-well PP microplates (264573); assay buffer: 50 mM Tris-HCl pH 7.5, 30 mM MgCl2, 1 mM TCEP, 0.1 mM EGTA, 75 ug/mL BSA.
2, 6, 8, 9; Dispensed with BioRaptr (Beckman Coulter)
2, 6, 9; Final concentrations: 10 nM WIP1; 2 uM VEPPL-pS-QETFS; 1 uM VEFFL-S-QETF*S
3 & 4; Kalypsys Pintool transfer (Wako USA), Tip wash sequence: water, DMSO, methanol, 20 sec vacuum dry.
5 & 7; incubation at room temperature
10; RapidFire mass spectrometry read using the Agilent RapidFire 360 (Clausse, 2019)
Clausse V, et al. Physiologically relevant orthogonal assay for the discovery of small-molecule modulators of WIP1 […] in high-throughput screens. J Biol Chem. 2019, 294(46): 17654-17668. doi:10.1074/jbc.RA119.010201

Sequence of Protein phosphatase 1D (Homo sapiens) (O15297 whole entry, looked up): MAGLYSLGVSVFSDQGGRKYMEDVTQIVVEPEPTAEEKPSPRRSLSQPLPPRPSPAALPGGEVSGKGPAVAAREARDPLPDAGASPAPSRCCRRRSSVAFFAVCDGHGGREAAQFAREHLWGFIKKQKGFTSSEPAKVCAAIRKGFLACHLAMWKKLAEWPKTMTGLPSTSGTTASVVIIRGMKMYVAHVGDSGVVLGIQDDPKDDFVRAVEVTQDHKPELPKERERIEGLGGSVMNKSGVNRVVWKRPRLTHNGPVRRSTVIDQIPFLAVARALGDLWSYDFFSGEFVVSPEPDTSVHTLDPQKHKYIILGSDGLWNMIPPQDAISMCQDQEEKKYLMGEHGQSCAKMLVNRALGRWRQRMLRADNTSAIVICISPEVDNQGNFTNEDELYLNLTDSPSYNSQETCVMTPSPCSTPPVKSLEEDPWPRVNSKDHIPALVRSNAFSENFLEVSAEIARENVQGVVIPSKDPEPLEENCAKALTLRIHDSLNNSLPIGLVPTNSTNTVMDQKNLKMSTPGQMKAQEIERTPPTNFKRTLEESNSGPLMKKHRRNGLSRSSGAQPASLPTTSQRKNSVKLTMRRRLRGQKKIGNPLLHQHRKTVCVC

| SMILES | Potency |
| --- | --- |
| CC(=O)CC(c1ccc([N+](=O)[O-])cc1)c1c(O)c2ccccc2oc1=O (stereo not given) | inactive |
| CCOc1ccc2nc3cc(N)ccc3c(N)c2c1 | inactive |
| CCCN1CCCC[C@H]1C(=O)Nc1c(C)cccc1C | inactive |
| Cc1c(F)c(N2CCNC(C)C2)cc2c1c(=O)c(C(=O)O)cn2C1CC1 (stereo not given) | inactive |
| CO/N=C1\CN(c2nc3c(cc2F)c(=O)c(C(=O)O)cn3C2CC2)CC1CN (stereo not given) | inactive |
| CC1=C(C(=O)OC(C)C)C(c2cccc([N+](=O)[O-])c2)C(C(=O)OC2CN(C(c3ccccc3)c3ccccc3)C2)=C(N)N1 (stereo not given) | inactive |
| CC(C)(C)CC(C)(C)c1ccc(OCCOCC[N+](C)(C)Cc2ccccc2)cc1 | inactive |
| Cc1ccc(Nc2c(F)cccc2Cl)c(CC(=O)O)c1 | inactive |
| CCC(C(=O)OCCN(CC)CC)c1ccccc1 (stereo not given) | inactive |
| CCN(CC)C(=O)N1CCN(C)CC1 | inactive |
| O=C1c2ccccc2C(=O)C1c1ccccc1 | inactive |
| COc1ccc(CN2CCN(C(c3ccc(F)cc3)c3ccc(F)cc3)CC2)c(OC)c1OC | inactive |
| C[C@@H]1CN(CCCn2c3ccccc3c3ccccc32)C[C@H](C)N1 | inactive |
| CCCCC1=NC2(CCCC2)C(=O)N1Cc1ccc(-c2ccccc2-c2nn[nH]n2)cc1 | inactive |
| Cc1c2oc3c(C)ccc(C(=O)N[C@@H]4C(=O)N[C@H](C(C)C)C(=O)N5CCC[C@H]5C(=O)N(C)CC(=O)N(C)[C@@H](C(C)C)C(=O)O[C@@H]4C)c3nc-2c(C(=O)N[C@@H]2C(=O)N[C@H](C(C)C)C(=O)N3CCC[C@H]3C(=O)N(C)CC(=O)N(C)[C@@H](C(C)C)C(=O)O[C@@H]2C)c(N)c1=O (I: T[dV]P[Sar][NMeV] / II: T[dV]P[Sar][NMeV]; ester I:1-I:C, II:1-II:C; linker I:N-II:N via Actinocin(9to1)) | inactive |
| CCOc1ccc(Cc2nccc3cc(OCC)c(OCC)cc23)cc1OCC | inactive |
| CCOC(=O)[C@H](CCc1ccccc1)N[C@@H](C)C(=O)N1Cc2ccccc2C[C@H]1C(=O)O | inactive |
| C[C@]12CCC(=O)C=C1[C@@H]1C[C@@H]1[C@H]1[C@@H]3[C@@H]4C[C@@H]4[C@@]4(CCC(=O)O4)[C@@]3(C)CC[C@@H]12 | inactive |
| CN(C(=O)CN(CCO)CC(=O)N(C)C(C)(C)Cc1ccccc1)C(C)(C)Cc1ccccc1 | inactive |
| CCCCCCCCCCOCC(O)CN (stereo not given) | inactive |

| SMILES | Potency |
| --- | --- |
| CCN(CC)CCOC(=O)C(c1ccccc1)C1CCCCC1 (stereo not given) | inactive |
| C=C1C[C@H]2[C@@H]3C=C(C)C4=CC(=O)CC[C@]4(C)[C@H]3CC[C@]2(C)[C@@]1(OC(C)=O)C(C)=O | inactive |
| NC(=O)CC[C@@H]1NC(=O)[C@H](Cc2ccccc2)NC(=O)[C@H](Cc2ccc(O)cc2)NC(=O)CCSSC[C@@H](C(=O)N2CCC[C@H]2C(=O)N[C@@H](CCCN=C(N)N)C(=O)NCC(N)=O)NC(=O)[C@H](CC(N)=O)NC1=O | inactive |
| O=C(Nc1ccc(Cl)c(Cl)c1)C1CC1 | inactive |
| c1ccc(CNCCNCc2ccccc2)cc1 | inactive |
| COC(=O)C1=C(C)NC(C)=C(C(=O)O[C@@H]2CCCN(Cc3ccccc3)C2)[C@@H]1c1cccc([N+](=O)[O-])c1 | inactive |
| COc1cc2c(cc1OC)C(C(C(=O)N(CCc1ccc(OC)c(OC)c1OC)CCc1ccc(OC)c(OC)c1OC)c1ccccc1)=NCC2 (stereo not given) | inactive |
| C[C@@H]1C[C@H]2[C@@H]3C[C@H](F)C4=CC(=O)C(Cl)=C[C@]4(C)[C@@]3(F)[C@@H](O)C[C@]2(C)[C@@]1(O)C(=O)CO | inactive |
| COC(=O)CCc1ccc(OCC(O)CNC(C)C)cc1 (stereo not given) | inactive |
| C[C@]12CC[C@@H]3c4ccc(O)cc4CC[C@H]3[C@@H]1C[C@@H](O)[C@@H]2O | inactive |
| CC1=C(C(=O)O)N2C(=O)[C@@H](NC(=O)[C@H](N)c3ccc(O)cc3)[C@H]2SC1 | inactive |
| CC(O)(P(=O)(O)O)P(=O)(O)O | inactive |
| CCCCOc1ccc(C(=O)CCN2CCCCC2)cc1 | inactive |
| CCCCc1nc(Cl)c(CO)n1Cc1ccc(-c2ccccc2-c2nn[nH]n2)cc1 | inactive |
| CC1(C)O[C@@H]2C[C@H]3[C@@H]4C[C@H](F)C5=CC(=O)C=C[C@]5(C)[C@H]4[C@@H](O)C[C@]3(C)[C@]2(C(=O)CO)O1 | inactive |
| CN(C)C(=S)SC(=S)N(C)C | inactive |
| O=C(N/N=C/c1ccccc1O)c1ccncc1 | inactive |
| Cc1ccc(O)c2ncccc12 | inactive |
| O=c1[nH]c(=O)n([C@H]2CCCO2)cc1F | inactive |
| CC(=O)Oc1ccc2c(c1)CC[C@@H]1[C@@H]2CC[C@]2(C)[C@@H](O)CC[C@@H]12 | inactive |
